Values joined by “and” are separate entries in the source; they are usually repeats but may differ in a detail not shown here. Equal values may be shown once. In all, about 370,000 compounds went through this assay and about 6,800 (1.8%) were called active. The full list was thinned out, with actives kept by preference. Values without a mark were called inactive.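 The calls were made as follows: active = activation above a cutoff set at the mean of all screened compounds plus 3 SD (cut at about 10% in these data); inactive = the rest.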

For the assay, the system named is Nuclear hormone receptor DAF-12 (Heterodera glycines), GAL4 fusion. The assay can be described thus: hgDAF-12 GAL4 fusion reporter activation – cell-based, luminescence, HEK293, UAS-luciferase, primary screen (AID 687014).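 Also: 0% = DMSO wells and 100% = sodium butyrate wells.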 Conditions: HEK293 GAL4-hgDAF12 UAS-luciferase reporter, agonist luminescence; at 6.8 µM; hits give high values; normalized to butyrate control. In general terms: A reporter such as luciferase makes a cellular process visible.
For `Cc1ccc(N/C=C/C(=O)c2ccccc2)cc1C`, the activation is 19.8% (active).
Turning to `COC(=O)[C@H](Cc1ccccc1)NC(=O)Nc1ccc(S(N)(=O)=O)cc1`, the activation was -0.11%.
The figure for `OC(c1ccccc1)(c1ccccc1)C1CCN(CCCOc2ccc(-c3ccsc3)cc2)CC1` is -3.48%.
For `Cc1ccc(-n2c(SCC(=O)Nc3cccc4ccccc34)nnc2-c2ccccn2)cc1`, the activation was -2.36%.
The figure for `COc1ccc(C(=O)NNC(=O)c2cnccn2)cc1[N+](=O)[O-]` is 2.33%; for `O=C(Nc1ccccc1)Nc1nnc(COc2ccccc2F)s1` it is -2.63%; for `CC(=O)N1CCCN(C2=Nc3ccccc3Sc3ccccc32)CC1` it is -3.68%.
The figure for `CCn1c2ccccc2c2cc(CC(N)=O)ccc21` is -1.01%; for `c1ccc(-c2csc(N3CCc4ccccc4C3)n2)cc1` it is 4.55%.
The figure for `COC(=O)C[C@H]1CC[C@H]2[C@H](COc3ccc(NC(=O)C4CC4)cc3C(=O)N2C)O1` is 1.59%; for `Cc1ccc2nc(-c3ccc(NC(=O)CN(C)S(=O)(=O)c4ccccc4)cc3)sc2c1` it is 11.4% (active).
Turning to `COc1ccc(S[C@]2(C(=O)N(C)C)CC(=O)N(c3ccc(OC)cc3)[C@@H]2c2ccc(OC)cc2)cc1`, the activation is -1%.
The figure for `Cc1ccc(Oc2nc3ccccc3n3c(C)nnc23)cc1` is 1.53%; for `Cc1ccc(NC(=O)N2c3ccccc3SC2c2ccco2)c(C)c1` (stereo not given) it is -2.03%; for `Cc1ccc(NC(=S)Nc2ncccc2C)c(C)c1` it is 11.8% (active).
For the compound `COc1ccc(C2CC=C(C(=O)O)C(c3ccccc3F)N2S(=O)(=O)c2ccc(C)cc2)cc1OC` (stereo not given), the activation is 3.93%.
The value for `COc1cccc(C(=O)Nc2ccc3nc4n(c(=O)c3c2)CCCCC4)c1` was 4.15%; that for `Cc1sc2ncnc(N3CCC(C(=O)Nc4ccc(F)cc4Cl)CC3)c2c1C` was -1.36%; that for `CCOC(=O)c1ccc(NC2Nc3cc(C)nn3S2)cc1` (stereo not given) was 2.62%.
The figure for `CN1CCN(c2ccc(NC(=O)c3ccccc3)cc2)CC1` is 10.5% (active).
For the compound `O=C(COc1cccc(F)c1)Oc1ccc(C(=O)c2ccccc2)cc1`, the activation is 3.93%.
Consider `Nc1nc2cc(Cl)ccc2n1N`, for which the activation was 0.42%.
The figure for `CC(C)(C)C(=O)c1cnc(Nc2ccccc2)s1` is 15.3% (active); for `O=C(O)Cc1csc(-c2cccc(Oc3ccccc3)c2)n1` it is 2.98% and 2.42%; for `CN[C@H]1C[C@H]2c3[nH]c4c(-c5ccccc5)cccc4c3CCN2C(=O)[C@H]1[C@H](C)O` it is -0.57%.

These data come from PubChem BioAssay AID687014 (The Scripps Research Institute Molecular Screening Center, 2013).
